A number with no mark means an inactive call. Activity calls are given as the source filed them. Calls come from the whole dose curve; as a rule, active = well fitted curve in the direction sought with a large enough effect in the repeat runs; inconclusive = weak or mixed curves; inactive = flat fitted curve, though single readings scatter.

From PubChem BioAssay (Tox21) come the findings set out here.
% is set by controls: 0 for no effect and ±100 for the full control effect.

One assay can be described thus: qHTS assay to test for compound auto fluorescence at 535 nm (green) in HEK293 cell free culture (AID 720682). The note with it: cell-free medium, green autofluorescence 485/535 nm, hits give high values; series mostly up to 91.3 µM; activity change: at the top concentration. Put shortly:
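Using fluorescein as calibrant, autofluorescence was quantified at 485/535 nm in cell-free DMEM containing 10% FBS after pintool addition of compound or vehicle.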
Consider `CC(C)CCCCCCOC(=O)C1CCCCC1C(=O)OCCCCCCC(C)C` (stereo not given), for which the “activity change” value was 0.057%.

For the molecule `OCCCCCCCl`, the “activity change” value was 0.0164% [at 95.7 µM].

Take `CCCCCCCC/C=C\CCCCCCCC(=O)OC[C@@H](O)[C@H]1OC[C@H](O)[C@H]1O`: the call was inactive.

As for `Cc1cccc(Nc2ccncc2S(=O)(=O)NC(=O)NC(C)C)c1`, the activity change was -0.379% [at 18.6 µM].

Turning to `CNC(=O)NC`, the “activity change” value is 0.0989% [at 95.7 µM].

Take `O=C(/C=C/c1ccccc1)NCCO`: the “activity change” value is -0.0207% [at 46 µM].

As to `O=C(O)c1ccccc1C(=O)OCc1ccccc1`, the “activity change” value was 0.0731%.

In the case of `NC(Cc1c[nH]c2ccccc12)C(=O)O` (stereo not given), the “activity change” value was 0.0209% [at 46 µM].

As to `N#CCCOCCOCCC#N`, the “activity change” value was 0.0515%.

Take `COC(OC)C(C)c1ccccc1` (stereo not given): the “activity change” value is 0.0078%.

Turning to `Cc1ccccc1N1CCN(CCc2nnc3n2CCCC3)CC1`, the “activity change” value was -0.119% [at 46 µM].

As to `CCN1CN(CC)CN(CC)C1`, the “activity change” value is -0.0533%.

As for `O=P(O)(O)OCC(O)CO` (stereo not given), the “activity change” value is 0.0575% [at 46 µM].

On to `Cc1cccc(NC(=S)N(C)C)c1`, for which the “activity change” value is -0.0454%.

Turning to `CCCCCCCC[Si](OCC)(OCC)OCC`, the “activity change” value was -0.0252%.

The nature of the next assay: qHTS assay to test for compound auto fluorescence at 590 nm (red) in HEK293 cell free culture (AID 720683). The note with it: cell-free medium autofluorescence, Ex540/Em590 red; series mostly up to 91.3 µM; fluorescence, % of fluorescent control: at the top concentration. A digest of the protocol:
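Red-channel autofluorescence of compounds in culture medium (DMEM, 10% FBS), no cells, measured at 540/590 nm. Rose Bengal sodium is the reference fluorophore for equivalence.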
A general note: qHTS replaces the single test concentration by a dilution series.
`O=c1[nH]c(=O)c2ccccc2o1`: the “fluorescence, % of fluorescent control” value was -0.107% [at 46 µM].

For `Cc1cc(O)c2c(c1)C(=O)c1cccc(O)c1C2=O`, the “fluorescence, % of fluorescent control” value was 0.0805% [at 46 µM].

As to `FC(F)(F)/C(=N\OCC1OCCO1)c1ccc(Cl)cc1`, the “fluorescence, % of fluorescent control” value is -0.0609%.

Turning to `CC(C)=CC(C)(C)C`, the “fluorescence, % of fluorescent control” value is -0.175%.

As for `C=CCOCC(CO)(COCC=C)COCC=C`, the “fluorescence, % of fluorescent control” value was 0.0098%.

`C[C@H](CCC(=O)NCC(=O)O)[C@H]1CC[C@H]2[C@@H]3[C@H](O)C[C@@H]4C[C@H](O)CC[C@]4(C)[C@H]3C[C@H](O)[C@]12C`: the “fluorescence, % of fluorescent control” value was -0.0547%.

As to `O=S(=O)(O)CCO`, the “fluorescence, % of fluorescent control” value was 0.209% [at 95.7 µM].

Regarding `C[N+](C)(C)CC(O)CCl` (stereo not given), the “fluorescence, % of fluorescent control” value is -0.473%.

In the case of `CN(C)CCOCCN(C)CCO`, the “fluorescence, % of fluorescent control” value is -0.0294%.

As to `CN(C)CCCNCCC#N`, the “fluorescence, % of fluorescent control” value was -0.211%.

For the molecule `C=CC(C)(O)CC/C=C(\C)CC` (stereo not given), the “fluorescence, % of fluorescent control” value was 0.0255%.

As for `O=C(Nc1cccc(C2=NCCN2)c1)Nc1cccc(C2=NCCN2)c1`, the “fluorescence, % of fluorescent control” value is 0.183% [at 46 µM].

With `CC(C)(c1ccc(Oc2ccc3c(c2)C(=O)OC3=O)cc1)c1ccc(Oc2ccc3c(c2)C(=O)OC3=O)cc1`, the “fluorescence, % of fluorescent control” value was -0.0013%.

For `CO/N=C(/C(=O)N[C@@H]1C(=O)N2C(C(=O)O)=C(Cn3nnc(C)n3)CS[C@H]12)c1csc(N)n1`, the “fluorescence, % of fluorescent control” value is 0.639% [at 46 µM].

As to `CC(=O)OCCCc1ccccc1`, the “fluorescence, % of fluorescent control” value was -0.244%.

Regarding `COc1cc2c3cc1Oc1cc(ccc1O)C[C@@H]1c4c(cc(OC)c(O)c4Oc4ccc(cc4)C[C@@H]3N(C)CC2)CC[N+]1(C)C`, the “fluorescence, % of fluorescent control” value is 0.0288% [at 46 µM].

On to `SCCSCCS`, for which the “fluorescence, % of fluorescent control” value was -0.181%.

In the case of `CC1=NN(c2ccc(S(=O)(=O)O)cc2)C(=O)C1N=Nc1ccccc1` (stereo not given), the “fluorescence, % of fluorescent control” value was -0.136%.

As for `CCNC(=O)NCCCOc1cccc(CN2CCCCC2)c1`, the “fluorescence, % of fluorescent control” value is -0.0415% [at 46 µM].

Take `C1CCN2C[C@@H]3C[C@@H](CN4CCCC[C@@H]34)[C@H]2C1`: the fluorescence, % of fluorescent control was 0.165% [at 18.6 µM].

With `CC(C)CCCCCCOC(=O)C1CCCCC1C(=O)OCCCCCCC(C)C` (stereo not given), the “fluorescence, % of fluorescent control” value was -0.0526%.

Regarding `OCCCCCCCl`, the “fluorescence, % of fluorescent control” value was 0.0352% [at 95.7 µM].

`CCCCCCCC/C=C\CCCCCCCC(=O)OC[C@@H](O)[C@H]1OC[C@H](O)[C@H]1O`: the outcome was inactive.

Regarding `Cc1cccc(Nc2ccncc2S(=O)(=O)NC(=O)NC(C)C)c1`, the fluorescence, % of fluorescent control is 0.257% [at 18.6 µM].

In the case of `CNC(=O)NC`, the “fluorescence, % of fluorescent control” value was -0.0847% [at 95.7 µM].

Regarding `O=C(/C=C/c1ccccc1)NCCO`, the “fluorescence, % of fluorescent control” value was -0.851% [at 46 µM].

Consider `O=C(O)c1ccccc1C(=O)OCc1ccccc1`, for which the “fluorescence, % of fluorescent control” value is -0.029%.

`NC(Cc1c[nH]c2ccccc12)C(=O)O` (stereo not given): the “fluorescence, % of fluorescent control” value is -0.0228% [at 46 µM].

As to `N#CCCOCCOCCC#N`, the “fluorescence, % of fluorescent control” value is 0.0691%.

`COC(OC)C(C)c1ccccc1` (stereo not given): the “fluorescence, % of fluorescent control” value was 0.141%.

As to `Cc1ccccc1N1CCN(CCc2nnc3n2CCCC3)CC1`, the “fluorescence, % of fluorescent control” value is -0.11% [at 46 µM].

For `CCN1CN(CC)CN(CC)C1`, the “fluorescence, % of fluorescent control” value is -0.631%.

For the molecule `O=P(O)(O)OCC(O)CO` (stereo not given), the “fluorescence, % of fluorescent control” value was -0.0117% [at 46 µM].

As to `Cc1cccc(NC(=S)N(C)C)c1`, the “fluorescence, % of fluorescent control” value is 0.114%.

Consider `CCCCCCCC[Si](OCC)(OCC)OCC`, for which the “fluorescence, % of fluorescent control” value is 0.0951%.

A short description of the next assay: qHTS assay to test for compound auto fluorescence at 590 nm (red) in HepG2 cell free culture (AID 720684). The note with it: cell-free medium autofluorescence, red 540/590 nm; series mostly up to 91.3 µM; fluorescence, % of Rose Bengal: at the top concentration. A digest of the protocol:
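Plate contents were MEM with 10% FBS plus test compound or DMSO, no cells. Fluorescence was recorded with 540 nm excitation and 590 nm emission.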
Regarding `O=c1[nH]c(=O)c2ccccc2o1`, the “fluorescence, % of Rose Bengal” value is 0.0088% [at 46 µM].

Regarding `Cc1cc(O)c2c(c1)C(=O)c1cccc(O)c1C2=O`, the “fluorescence, % of Rose Bengal” value was -0.0342% [at 46 µM].

Regarding `FC(F)(F)/C(=N\OCC1OCCO1)c1ccc(Cl)cc1`, the “fluorescence, % of Rose Bengal” value was 0.011%.

Take `CC(C)=CC(C)(C)C`: the “fluorescence, % of Rose Bengal” value is -0.0837%.

Turning to `C=CCOCC(CO)(COCC=C)COCC=C`, the “fluorescence, % of Rose Bengal” value is 0.0373%.

With `C[C@H](CCC(=O)NCC(=O)O)[C@H]1CC[C@H]2[C@@H]3[C@H](O)C[C@@H]4C[C@H](O)CC[C@]4(C)[C@H]3C[C@H](O)[C@]12C`, the “fluorescence, % of Rose Bengal” value was 0.0435%.

Consider `O=S(=O)(O)CCO`, for which the “fluorescence, % of Rose Bengal” value was 0.316% [at 95.7 µM].

Take `C[N+](C)(C)CC(O)CCl` (stereo not given): the “fluorescence, % of Rose Bengal” value was -0.242%.

For the molecule `CN(C)CCOCCN(C)CCO`, the “fluorescence, % of Rose Bengal” value is -0.155%.

In the case of `CN(C)CCCNCCC#N`, the “fluorescence, % of Rose Bengal” value was 0.0412%.

For the molecule `C=CC(C)(O)CC/C=C(\C)CC` (stereo not given), the “fluorescence, % of Rose Bengal” value was -0.127%.

Turning to `O=C(Nc1cccc(C2=NCCN2)c1)Nc1cccc(C2=NCCN2)c1`, the “fluorescence, % of Rose Bengal” value was 0.0554% [at 46 µM].

Take `CC(C)(c1ccc(Oc2ccc3c(c2)C(=O)OC3=O)cc1)c1ccc(Oc2ccc3c(c2)C(=O)OC3=O)cc1`: the “fluorescence, % of Rose Bengal” value was -0.159%.

For `CO/N=C(/C(=O)N[C@@H]1C(=O)N2C(C(=O)O)=C(Cn3nnc(C)n3)CS[C@H]12)c1csc(N)n1`, the “fluorescence, % of Rose Bengal” value is -0.752% [at 46 µM].

Take `CC(=O)OCCCc1ccccc1`: the “fluorescence, % of Rose Bengal” value is 0.0364%.

With `COc1cc2c3cc1Oc1cc(ccc1O)C[C@@H]1c4c(cc(OC)c(O)c4Oc4ccc(cc4)C[C@@H]3N(C)CC2)CC[N+]1(C)C`, the “fluorescence, % of Rose Bengal” value was -0.164% [at 46 µM].

`SCCSCCS`: the “fluorescence, % of Rose Bengal” value was -0.262%.

In the case of `CC1=NN(c2ccc(S(=O)(=O)O)cc2)C(=O)C1N=Nc1ccccc1` (stereo not given), the “fluorescence, % of Rose Bengal” value was -0.0714%.

Turning to `CCNC(=O)NCCCOc1cccc(CN2CCCCC2)c1`, the “fluorescence, % of Rose Bengal” value is 0.0087% [at 46 µM].

On to `C1CCN2C[C@@H]3C[C@@H](CN4CCCC[C@@H]34)[C@H]2C1`, for which the fluorescence, % of Rose Bengal is -0.0423% [at 18.6 µM].

For `CC(C)CCCCCCOC(=O)C1CCCCC1C(=O)OCCCCCCC(C)C` (stereo not given), the “fluorescence, % of Rose Bengal” value is -0.0219%.

For `OCCCCCCCl`, the “fluorescence, % of Rose Bengal” value is -0.0223% [at 95.7 µM].

`CCCCCCCC/C=C\CCCCCCCC(=O)OC[C@@H](O)[C@H]1OC[C@H](O)[C@H]1O`: the molecule was called inactive.

For the molecule `Cc1cccc(Nc2ccncc2S(=O)(=O)NC(=O)NC(C)C)c1`, the fluorescence, % of Rose Bengal is -0.0539% [at 18.6 µM].

Regarding `CNC(=O)NC`, the “fluorescence, % of Rose Bengal” value was -0.118% [at 95.7 µM].

For the molecule `O=C(/C=C/c1ccccc1)NCCO`, the “fluorescence, % of Rose Bengal” value was -0.147% [at 46 µM].

In the case of `O=C(O)c1ccccc1C(=O)OCc1ccccc1`, the “fluorescence, % of Rose Bengal” value was -0.0452%.

Take `NC(Cc1c[nH]c2ccccc12)C(=O)O` (stereo not given): the “fluorescence, % of Rose Bengal” value is 0.0878% [at 46 µM].

Consider `N#CCCOCCOCCC#N`, for which the “fluorescence, % of Rose Bengal” value was 0.0633%.

Consider `COC(OC)C(C)c1ccccc1` (stereo not given), for which the “fluorescence, % of Rose Bengal” value is 0.0352%.

For the molecule `Cc1ccccc1N1CCN(CCc2nnc3n2CCCC3)CC1`, the “fluorescence, % of Rose Bengal” value was 0.0089% [at 46 µM].

On to `CCN1CN(CC)CN(CC)C1`, for which the “fluorescence, % of Rose Bengal” value is -0.473%.

As to `O=P(O)(O)OCC(O)CO` (stereo not given), the “fluorescence, % of Rose Bengal” value is -0.0186% [at 46 µM].

Regarding `Cc1cccc(NC(=S)N(C)C)c1`, the “fluorescence, % of Rose Bengal” value is 0.0964%.

`CCCCCCCC[Si](OCC)(OCC)OCC`: the “fluorescence, % of Rose Bengal” value is 0.211%.
